Results filed as inconclusive are left out. Unmarked numbers belong to inactive results. Active and inactive are the calls of the source. The call rests on the fitted dose curve; in most records, active means well fitted inhibition curve with a large enough effect; inconclusive means small, poorly fitted or top-dose-only effect; inactive means flat fitted curve, though single readings scatter.
Test system: HaCat
Test: Cytotoxic Profiling of Annotated Libraries Using Quantitative High-Throughput Screening (AID 1296008); further: nearly all actives have a fitted effect of over 60% in size
Conditions: Five cell lines viability, CellTiter-Glo ATP luminescence, 48-72 h; max response: stronger effect = lower value
Procedure, shortened: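 Cytotoxicity was measured as CellTiter-Glo ATP luminescence, read after 10 min at room temperature. Compound treatment of the cells lasted 48 or 72 hr at 37 degrees Celsius in a qHTS format.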
On the % scale 0 is the no-effect control and ±100 the full control effect; potency means the concentration at half of the fitted maximal effect.

| Compound | Potency | max response |
| --- | --- | --- |
| COc1c(C)cnc(Cn2cc(C#CCC(C)(C)O)c3c(Cl)nc(N)nc32)c1C | 73.1 nM (active) |  |
| COC(=O)N1CCC(n2ncc3c(N4CCOCC4)nc(-c4ccc(NC(=O)NC5CC5)cc4)nc32)CC1 | 6510 nM (active) |  |
| CCCCC1CCN(CCCN2C(=O)CCc3ccccc32)CC1 |  | -2.1% |
| N#Cc1ccnc(Nc2cc(C3CCN(C4COC4)CC3)cc(N3CCC(F)(F)C3)n2)c1 | 23400 nM (active) |  |
| CC1(C(=O)Nc2ccc(F)nc2)CCCN1c1nc(Nc2cc(C3CC3)[nH]n2)c2cccn2n1 (centres undefined) | 2060 nM (active) |  |
| C=C1C(=O)O[C@@H]2C[C@H](C)[C@@H]3CC(=O)C(C)=C3C[C@H]12 | 14600 nM (active) |  |
| CN1CCC(NC(=O)c2cc(-c3c(O)cc(O)cc3Oc3ccc([N+](=O)[O-])cc3)on2)CC1 | 1460 nM (active) |  |
| COC(C)(C)CCn1nc(Nc2c(C)cccc2C)c2cnc(Nc3ccc(OCCN4CCCC4)c(F)c3)nc21 | 1300 nM (active) |  |
| Cc1nnc(C[C@@H]2C=C(c3ccc(Cl)cc3)c3ccccc3-n3c(C)nnc32)o1 |  | -1.46% |
| Cc1cc(-c2nc(-c3ccc(OC(F)(F)F)cc3)no2)nn1Cc1ccnc(N2CCN(C3CC3)CC2)c1 |  | 4.17% |
| COC1CC/C=C(\C)C(=O)Nc2cc(O)cc(c2)CC(C)CC(OC)C(O)C(C)/C=C(\C)C1OC(N)=O (centres undefined) | 7090 nM (active) |  |
| CC(C)NCCCn1c(Sc2cc3c(cc2I)OCO3)nc2c(N)ncnc21 | 231 nM (active) |  |
| CCOC(=O)c1cnc2ccc(-c3cncc(NS(=O)(=O)c4ccccc4)c3)cn12 | 1460 nM (active) |  |
| CCNC(=O)Nc1ccc(-c2nc3c(c(N4CCOCC4C)n2)CCN(C2COC2)C3)cc1 (centres undefined) |  | -28.1% |
| CN1C(=O)c2sccc2N(C)c2nc(Nc3ccc(S(N)(=O)=O)cc3)ncc21 | 18600 nM (active) |  |
| CN1CCN(Cc2ccc(NC(=O)Cc3ccc(Oc4cc(NC(=O)C5CC5)ncn4)cc3)cc2C(F)(F)F)CC1 |  | -122% |
| CCc1c[nH]c2ncnc(N3CC[C@](N)(CNC(=O)c4ccc(F)cc4F)C3)c12 |  | -5.86% |

| Compound | Potency | max response |
| --- | --- | --- |
| COc1ccc(C[C@H]2COC(=O)[C@@H]2Cc2ccc(O[C@@H]3O[C@H](CO)[C@@H](O)[C@H](O)[C@H]3O)c(OC)c2)cc1OC |  | -11.8% |
| C=CC(=O)Nc1cccc(Nc2nc(Nc3ccc(NC4CN(CCF)C4)cc3OC)ncc2C(F)(F)F)c1 | 3660 nM (active) |  |
| CC1CC(=O)C2=C(C1)C1OC1C1(O)C2C(=O)c2cccc(O)c2C1O (centres undefined) |  | -53.4% |
| CCc1cc(C(N)=O)ccc1-n1nc(C(C)C)c2c(-n3cnc(-c4cnn(C)c4)c3)ccnc21 |  | -102% |
| O=C1C(Cc2ccc(O)cc2)N2C(=O)CCN(C(=O)NCc3ccccc3)C2CN1Cc1cccc2ccccc12 (centres undefined) | 5800 nM (active) |  |
| CC[C@@H](C)Nc1cc(C(=O)NC2CC3CCC(C2)N3c2ccc(C(=O)C3CC3)cn2)c(C)cc1C(N)=O (some centres undefined) | 184 nM (active) |  |
| Cn1c(=O)c2c(ncn2Cc2ccc(C(C)(C)C)cc2)n(C)c1=O |  | -22.1% |
| O=c1cc(NCCCN[C@@H]2CCOc3c(Br)cc(Br)cc32)[nH]c2ccsc12 |  | -8.13% |
| C/C1=C/CCC2=CC(OC2=O)C(C)(C)/C=C/C1=O (centres undefined) | 2590 nM (active) |  |
| CCCC1(CCC)CCC2(CCN(CCCN(CC)CC)C2)CC1 | 4610 nM (active) |  |
| CC[C@@H](C)Nc1cc(C(=O)NC2CC3CC[C@@H](C2)N3c2ccc(C(=O)C3CC3)cn2)c(C)cc1C(N)=O (some centres undefined) | 92 nM (active) |  |
| Cc1nc(-c2cn3c(n2)-c2ccc(-c4cnn(C(C)(C)C(N)=O)c4)cc2OCC3)n(C(C)C)n1 | 2910 nM (active) |  |
| CC(C)(C)c1ccc(C(=O)Nc2cc(Cl)c(Br)cc2C(=O)O)cc1 |  | -1.9% |
| C/C1=C\[C@@H](C)C[C@@H](C)[C@@H](Cc2cnco2)OC(=O)/C(C)=C/[C@@H](C)C[C@@H](C)[C@@H](Cc2cnco2)OC1=O |  | -7.73% |
| COC1=CC(=O)C[C@@H](C)[C@@]12Oc1c(Cl)c(OC)cc(OC)c1C2=O |  | -90.1% |
| Cc1ccccc1C(C(=O)NC1CCCCC1)N(C(=O)Cn1cnc2ccccc21)c1cccc(F)c1 (centres undefined) | 8200 nM (active) |  |
| CS(=O)(=O)c1ccc(Oc2cc(F)cc(C#N)c2)c2c1[C@H](O)C(F)(F)C2 |  | -0.258% |
